Lassa entry inh: Lassa virus entry inhibition. Lassa virus pseudotype entry inhibition, cell reporter. Potency, µM (doses to about 37.9 µM), most hits filed as inhibitors. actives 1.2% (n = 300,000). AID 540256; calls by dose curve; tested in HEK293 cells; also: nearly all actives have a fitted effect of over 50% in size
HCMV inh: human cytomegalovirus inhibition | HFF cells, HCMV-luciferase reporter, 72 h; active compounds read low | activity change, negative = inhibition, % at 57.5 µM | actives 4.5% (n = 410,000) | AID 1259415; in the data active = activity change below about -60%; inconclusive = no clear call, values can overlap the other calls; inactive = above about -39%
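HFF cells seeded 16 h at 37C, treated with compounds, infected with luciferase-reporter HCMV at MOI 1 PFU/cell; luciferase read at 72 h post infection, normalized to buffer-only and Salinomycin controls.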
Marburg entry inh: inhibitors of Marburg virus binding or cell entry. Marburg virus pseudotyped entry inhibition, cell reporter. Potency, µM (titrated, usually from 37.8 µM), hits mostly inhibitors. actives 1.8% (n = 300,000). AID 540276; calls by dose curve; tested in HEK293 cells
FMDV antiviral: blocks foot and mouth disease virus; FMDV antiviral cell-based qHTS; Potency, µM (titrated, usually from 57.9 µM), hits mostly inhibitors; actives 1.2% (n = 410,000); AID 1159524; calls by dose curve; tested in HEK293T cells; also: read-out not given here; nearly all actives have a fitted effect of over 45% in size
HCV inh: inhibitors of hepatitis C virus infection. Huh7.5.1 HCVcc-Cre infection, luciferase reporter, 44 h. Potency, µM (doses to about 41.8 µM), most hits filed as inhibitors. actives 3.4% (n = 340,000). AID 651820; active = well fitted inhibition curve with a large enough effect; inconclusive = small, poorly fitted or top-dose-only effect, or another doubt; inactive = no such curve, though single readings can be large or run the other way
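Reporter virus HCVcc-Cre (~0.5 moi) infects cells exposed to compound; seeding density 1,000 cells/well with 4 h settling beforehand. Luminescence, 15 sec read, taken 44 h post-infection following a 15 min RT substrate incubation.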
Each line names hits and unclear results; the compound was inactive in the other large screens. This is a sample that favours compounds with a hit; in the whole collection about 7.9% have one here.

CC(C)c1c(O)ccc2c1CC[C@H]1C(C)(C)CCC[C@]21C	FMDV antiviral inconclusive, HCV inh 2µM (no result: Lassa entry inh, Marburg entry inh)
Cc1ccc(-c2csc3nc4cc(C(=O)NC5CCC(O)CC5)ccc4c(=O)n23)cc1 (stereo not given)	HCV inh inconclusive (no result: Lassa entry inh, Marburg entry inh)
COc1cccc(NC(=O)COC(=O)c2cc(S(=O)(=O)N3CCOCC3)ccc2C)c1	Marburg entry inh 17.8µM
O=C(O)c1ccc(Nc2nc(-c3ccccc3)nc3ccccc23)cc1	none (no result: Lassa entry inh, Marburg entry inh)
CC(C)(C)c1ccc(CC(=O)N2CCC2(C)C(=O)NS(=O)(=O)c2ccccc2)cc1 (stereo not given)	none (no result: Lassa entry inh, Marburg entry inh, HCV inh)
Cc1ccc(C)c(NC(=O)c2cc(-c3cc(C)c(C)cc3O)n[nH]2)c1	HCMV inh -78, HCV inh inconclusive (no result: Lassa entry inh, Marburg entry inh)
CCOC(=O)c1ccc(NC(=O)C2CCCN(c3ncnc4onc(C)c34)C2)cc1 (stereo not given)	Lassa entry inh inconclusive, HCMV inh -74.5 (no result: Marburg entry inh, HCV inh)
C[C@H]1CC2[C@@H]3CCC4=CC(=O)C=C[C@]4(C)[C@@]3(Cl)[C@@H](O)C[C@]2(C)[C@@]1(O)C(=O)CO (stereo not given in full)	none (no result: Lassa entry inh, HCMV inh, FMDV antiviral, HCV inh)
Cc1nonc1OCCN1CCN(c2ccc([N+](=O)[O-])cc2)CC1	Marburg entry inh inconclusive, FMDV antiviral inconclusive, HCV inh inconclusive
NC(=O)c1cn(C2OC(CO)C(O)C2O)c2ncnc(N)c12 (stereo not given)	Lassa entry inh 0.29µM, HCMV inh -97, Marburg entry inh 0.073µM, FMDV antiviral inconclusive, HCV inh inconclusive
OCCN1CCN(CC/C=C2/c3ccccc3Sc3ccc(Cl)cc32)CC1	HCMV inh inconclusive, HCV inh 11µM (no result: Lassa entry inh, Marburg entry inh)
COc1cccc(CNC(=O)C2CCCN(S(=O)(=O)N(C)c3ccc(F)cc3)C2)c1OC (stereo not given)	HCMV inh -71, FMDV antiviral 22µM (no result: Marburg entry inh, HCV inh)
CC1=C/C(=N\N=C2\NC(=O)C(CC(=O)Nc3ccccc3F)S2)CC(C)(C)C1 (stereo not given)	HCMV inh -65
CCN(CC)C(=O)CSc1nc2sc3c(c2c(=O)n1CCCOC)CCC3	HCMV inh -76
COc1ccc(/C=N/NC(=O)CCSc2nc3ccccc3s2)cc1	Lassa entry inh inconclusive, Marburg entry inh inconclusive, HCV inh 3.5µM
Brc1csc(/C=N/Nc2nc3ccccc3s2)c1	Lassa entry inh inconclusive, Marburg entry inh inconclusive, HCV inh inconclusive
CCN=c1scc(-c2ccc3c(c2)NC(=O)CO3)n1N=C1CCCC1	Lassa entry inh inconclusive, HCMV inh -77.2, Marburg entry inh 3.98µM, FMDV antiviral inconclusive, HCV inh 15.8µM
Cc1cnc(C)c(-c2cc(F)cc3c2OC(CNC(=O)Cc2c(C)noc2C)C3)n1 (stereo not given)	none (no result: Lassa entry inh, HCMV inh, Marburg entry inh, HCV inh)
CC(Sc1ccc(S(=O)(=O)N2CCN(C)CC2)cn1)C(=O)NC1(C#N)CCCCC1 (stereo not given)	none
C=C1C(=O)[C@]23C[C@H]1CC[C@H]2[C@]1(C)[C@@H](OC(C)=O)CC[C@@](C)(C(=O)O)[C@H]1C[C@@H]3O	HCMV inh -65.5 (no result: Lassa entry inh, Marburg entry inh, HCV inh)
CCOc1ccc(-c2nonc2NC(=O)c2oc3ccc(Br)cc3c2C)cc1	Lassa entry inh inconclusive, HCMV inh -95.6 (no result: HCV inh)
CCOC(=O)c1cccc(NC(=O)CC(c2ccc(F)cc2)N2Cc3ccccc3C2=O)c1 (stereo not given)	none (no result: Marburg entry inh, HCV inh)
O=C(NC(=S)Nc1ccc(-c2ccccc2)cc1)c1ccccc1	Marburg entry inh inconclusive
Cc1ccc(OCCCCN2CCCCC2)c(C)c1	none (no result: Lassa entry inh, Marburg entry inh)
CC1OC2CC(=O)OC2C2=C1C(=O)c1c(O)cccc1C2=O (stereo not given)	HCMV inh -106.4 (no result: Lassa entry inh, Marburg entry inh, FMDV antiviral, HCV inh)
Cc1ccn2cc(-c3cccc(S(=O)(=O)N4CC(C)OC(C)C4)c3)nc2c1 (stereo not given)	FMDV antiviral inconclusive, HCV inh inconclusive (no result: Lassa entry inh, Marburg entry inh)
CC(O)(COc1ccccc1)c1ccc2c(c1)CN(Cc1ccccn1)CCO2 (stereo not given)	none (no result: Lassa entry inh, HCMV inh, Marburg entry inh, HCV inh)
O=C(NCc1ccco1)C1=CN2CCN(Cc3ccccc3)C(=O)N=C2O1	none (no result: Lassa entry inh, Marburg entry inh, FMDV antiviral, HCV inh)
CC(c1ccccc1)N(CCC(c1ccccc1)C1CCOC(C)(C)C1)C(=O)c1ccco1 (stereo not given)	Lassa entry inh inconclusive, HCMV inh -100.6, Marburg entry inh 3.98µM, FMDV antiviral inconclusive
CC(=O)c1sc(N/N=C\c2c(O)ccc3ccccc23)nc1C	Lassa entry inh inconclusive, HCMV inh -74.9, Marburg entry inh inconclusive, HCV inh inconclusive
On1onc2c3cc(-c4ccccc4)nc3ccc21	Lassa entry inh inconclusive, HCMV inh -108.0, Marburg entry inh inconclusive, HCV inh 2.24µM
Cc1csc(C(C)N(C)C(=O)c2cnn(-c3nccc(-c4cc(C)sc4C)n3)c2C)n1 (stereo not given)	none (no result: Lassa entry inh, HCMV inh, Marburg entry inh, HCV inh)
COC(=O)c1ccccc1NC(=O)Cn1c(=O)n(-c2ccc(C)cc2)c(=O)c2ccccc21	HCMV inh -62.0, Marburg entry inh inconclusive (no result: HCV inh)

Compound activity deposited in PubChem by National Center for Advancing Translational Sciences (NCATS).
